Records with an inconclusive call do not appear. A call without a number means that no potency is given here. The source made the active and inactive calls. Calls come from the whole dose curve; as a rule, active = well fitted inhibition curve with a large enough effect; inconclusive = small, poorly fitted or top-dose-only effect, or effect the other way; inactive = flat fitted curve, though single readings scatter.
Target: Ubiquitin carboxyl-terminal hydrolase 2 (Homo sapiens) (UniProt O75604)
Assay: Confirmation Assay for Inhibitors of Ubiquitin-specific Protease USP2a Using CHOP2 as the Reporter; note: nearly all actives have a fitted effect of over 55% in size
Settings: USP2 core, Ub-CHOP2 coupled reporter fluorescence; series mostly up to 38.3 µM
How it was run: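 USP2 core (10 nM final) was preincubated with compound for 30 min at RT in Tris-HCl pH 8.0, CaCl2, beta-mercaptoethanol, CHAPS. Ub-CHOP2 and reporter substrate (25 nM final each) were added, and fluorescence (Ex 485/Em 531 nm) was read after 60 min.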
Potency is the fitted concentration of half-maximal effect.

Chain of Ubiquitin carboxyl-terminal hydrolase 2 (Homo sapiens) (O75604 whole entry, looked up): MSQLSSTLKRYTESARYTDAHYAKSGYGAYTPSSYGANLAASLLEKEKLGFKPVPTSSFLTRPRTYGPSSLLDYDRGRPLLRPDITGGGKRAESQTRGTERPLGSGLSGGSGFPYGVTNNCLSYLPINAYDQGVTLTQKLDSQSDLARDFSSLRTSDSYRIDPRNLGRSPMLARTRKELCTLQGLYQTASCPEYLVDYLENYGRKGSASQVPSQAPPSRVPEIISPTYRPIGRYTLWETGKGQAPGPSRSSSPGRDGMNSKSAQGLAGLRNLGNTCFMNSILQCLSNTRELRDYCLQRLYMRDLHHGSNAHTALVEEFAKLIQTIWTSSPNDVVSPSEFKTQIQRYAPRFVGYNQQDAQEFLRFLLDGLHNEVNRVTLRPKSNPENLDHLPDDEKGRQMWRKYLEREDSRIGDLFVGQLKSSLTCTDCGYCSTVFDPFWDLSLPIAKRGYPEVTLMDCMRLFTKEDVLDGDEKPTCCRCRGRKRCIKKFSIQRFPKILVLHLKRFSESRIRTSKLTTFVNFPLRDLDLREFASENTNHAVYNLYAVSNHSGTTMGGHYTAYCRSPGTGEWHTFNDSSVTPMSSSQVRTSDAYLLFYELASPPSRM

Structure (SMILES) | Potency
O=C(N/N=C/c1ccc(-c2ccc(S(=O)(=O)Nc3ncccn3)cc2)o1)c1cc2ccccc2cc1O | 9.27 µM (active)
CC1CCCCN1CCNC(=O)CC1Oc2ccccc2NC1=O (stereo unspecified) | inactive
COc1cc(-c2nc(-c3ccc4c(c3)-c3ccccc3S4(=O)=O)c(-c3ccccc3)[nH]2)cc(OC)c1O | inactive
COc1ccc(/C=C(\NC(=O)c2ccc(OC)c(OC)c2)C(=O)N2CCN(C)CC2)cc1 | inactive
O=C(COC(=O)c1ccc(F)c(S(=O)(=O)N2CCOCC2)c1)c1ccccc1 | inactive
COc1ccc(NC(=O)CSc2nc(O)cc(=O)n2-c2ccc(OC)cc2)cc1 | inactive
O=C(Nc1cccc(C(F)(F)F)c1)/C(=C\c1ccco1)NC(=O)c1cccs1 | inactive
COc1ccc2cc(CN(C(=O)Nc3ccccc3)C3CCCC3)c(=O)[nH]c2c1 | inactive
CCOc1ccc(NC(=O)c2cccc(-n3cnnn3)c2)cc1 | inactive
O=C(CCc1nc(-c2ccccc2F)no1)NC1CCCCCC1 | inactive
CCC(C(=O)NCc1ccccc1OC)n1nc(C)n2c(cc3occc32)c1=O (stereo unspecified) | inactive
CC(=O)Nc1ccc(NC(=O)[C@@H](NC(=O)c2cccc(C)c2)C(C)C)cc1 | inactive
Cc1nc2ccccc2c2oc(C(=O)NCCN3CCN(C)CC3)cc12 | inactive
O=C(CCN1C(=O)/C(=C\c2ccco2)SC1=S)Nc1ccc(C(=O)O)c(O)c1 | 13.1 µM (active)
CCOc1ccccc1N(CC(=O)NC(C)(C)C)C(=O)c1ccc(CN2CCOCC2)o1 | inactive
O=C(CNC(=O)c1ccco1)Nc1ccc(S(=O)(=O)N2CCCC2)cc1 | inactive

Reference: PubChem BioAssay AID493168 (National Center for Advancing Translational Sciences (NCATS), 2011)
